Experimental data from PubChem BioAssay (NCATS).
Inconclusive results are not listed. Calls of active or inactive are those of the source. Calls follow the shape of the dose curve; as a rule, active = well fitted curve in the direction sought with a large enough effect; inconclusive = small, poorly fitted or top-dose-only effect, or another doubt; inactive = no such curve, though single readings can be large; an effect the other way counts as inactive or inconclusive.

Assays:
NIH3T3 = test: qHTS assay to identify novel small-molecules to repurpose for Merkel cell carcinoma treatment (AID 1296009); settings: MCC and control cell lines, CellTiter-Glo viability, 72 h; at 44.8 µM (top of the series) unless noted; also: nearly all actives have a fitted effect of over 60% in size
Outline: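 Cell viability measured by CellTiter-Glo following 72 hr compound treatment at 37 degree celsius, with NPC and MIPE libraries tested in 8- and 11-point concentration series.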

C33A = test: Primary qHTS to identify gynecologic anti-cancer compounds using libraries of approved drugs and bioactive compounds (AID 1345084); settings: Gynecologic cancer cell panel viability, ATPlite luminescence, 48 h; series mostly up to 57.5 µM; also: nearly all actives have a fitted effect of over 55% in size; also: potency is read from the fitted curve at half-maximal effect; as to activity change, negative = cytotoxicity: % is scaled to controls: 0 for no effect and ±100 for the full control effect
Outline: (§1)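 Cell viability after 48 h drug treatment, ATPlite luminescence readout; five doses.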

CASKI = test: as above; settings: Gynecologic cancer cell panel viability, ATPlite luminescence, 48 h; series mostly up to 57.5 µM
Outline: as §1

Es-2 = test: as above; settings: Gynecologic cancer cell panel viability, ATPlite luminescence, 48 h; series mostly up to 57.5 µM
Outline: as §1

HeLa = test: as above; settings: Gynecologic cancer cell panel viability, ATPlite luminescence, 48 h; series mostly up to 57.5 µM
Outline: as §1

Hek293T = test: as above; settings: Gynecologic cancer cell panel viability, ATPlite luminescence, 48 h, control line for the selectivity index; series mostly up to 57.5 µM
Outline: as §1

JEG-3 = test: as above; settings: Gynecologic cancer cell panel viability, ATPlite luminescence, 48 h; series mostly up to 57.5 µM
Outline: as §1

CAOV3 = test: as above; settings: Gynecologic cancer cell panel viability, ATPlite luminescence, 48 h; series mostly up to 57.5 µM
Outline: as §1

CC1=C2C(=O)C=C(CO[C@@H]3O[C@H](CO)[C@@H](O)[C@H](O)[C@H]3O)[C@@H]2[C@H]2OC(=O)[C@H](C)[C@@H]2CC1
inactive: outcome (NIH3T3) inactive [at 17.4 µM] | Potency (C33A) | outcome (CASKI) | Potency (Es-2) | Potency (HeLa) | Potency (Hek293T) | Potency (JEG-3)

COc1cc2c(cc1OC)N1C(=O)C[C@@]34C=CC[N@+]5([O-])CC[C@H]2[C@H](CC3)[C@@]145
inactive: outcome (NIH3T3) | Potency (C33A) | outcome (CASKI) | Potency (Es-2) | Potency (HeLa) | Potency (Hek293T) | Potency (JEG-3)

Nc1nc(COC(=O)c2ccc([N+](=O)[O-])cc2)nc(Nc2ccccc2)n1
inactive: outcome (NIH3T3) | Potency (C33A) | outcome (CASKI) | Potency (Es-2) | Potency (HeLa) | Potency (Hek293T) | Potency (JEG-3)

O=C(/C=C/N1C[C@@H]2C[C@@H]1CN2c1ccccn1)c1ccccc1O
inactive: Potency (C33A) | Potency (CAOV3) | outcome (CASKI) | Potency (Es-2) | Potency (HeLa) | Potency (Hek293T) | Potency (JEG-3)

Cc1ccccc1-c1cc(N2CCN(C)CC2)ncc1N(C)C(=O)C(C)(C)c1cc(C(F)(F)F)cc(C(F)(F)F)c1
inactive: Potency (C33A) | Potency (CAOV3) | outcome (CASKI) | Potency (Es-2) | Potency (HeLa) | Potency (Hek293T) | Potency (JEG-3)

CC1=CC[C@@]2(C)CC[C@@](O)(C(C)C)[C@@H]2[C@@H](O)C1
inactive: Potency (C33A) | Potency (CAOV3) | outcome (CASKI) | Potency (Es-2) | Potency (HeLa) | Potency (Hek293T) | Potency (JEG-3)

FC(F)(F)c1nnc2c(Sc3ccccc3)nc3ccc(Cl)cc3n12
inactive: outcome (NIH3T3) | Potency (C33A) | outcome (CASKI) | Potency (HeLa) | Potency (Hek293T) | Potency (JEG-3)

C/C=C/C=C/C=C/C(=O)O[C@@H]1C=C(CO)[C@](O)(CO)[C@@]2(C)CCCC(C)(C)[C@H]12
inactive: Potency (C33A) | Potency (CAOV3) | outcome (CASKI) | Potency (Es-2) | Potency (HeLa) | Potency (Hek293T) | Potency (JEG-3)

CC1(C)CC[C@]2(C(=O)O)CC[C@]3(C)C(=CCC4[C@@]5(C)C[C@@H](O)[C@H](O)[C@](C)(CO)C5CC[C@]43C)[C@@H]2[C@@H]1O (stereo partly specified)
inactive: outcome (NIH3T3) inactive [at 17.4 µM] | outcome (CASKI) | Potency (Hek293T)

Cc1ccccc1N1CCN(S(=O)(=O)C[C@]23CC[C@H](C[C@@H]2NC(=O)[C@@H](N)CCS(C)(=O)=O)C3(C)C)CC1
inactive: Potency (C33A) | outcome (CASKI) | Potency (Es-2) | Potency (HeLa) | Potency (Hek293T) | Potency (JEG-3)

O=C(Cc1ccc(Cl)cc1)Nc1cnccc1C(=O)O
inactive: outcome (NIH3T3) | Potency (CAOV3) | outcome (CASKI) | Potency (Es-2) | Potency (HeLa) | Potency (Hek293T) | Potency (JEG-3)

O=C(N[C@H](Cc1ccccc1)C(=O)O)c1sc2cc(F)ccc2c1Cl
inactive: outcome (NIH3T3) | Potency (C33A) | outcome (CASKI) | Potency (Es-2) | Potency (HeLa) | Potency (Hek293T) | Potency (JEG-3)

CC1(C)CC[C@]2(C(=O)O[C@@H]3O[C@H](CO[C@@H]4O[C@H](CO)[C@@H](O)[C@H](O)[C@H]4O)[C@@H](O)[C@H](O[C@@H]4O[C@H](CO)[C@@H](O)[C@H](O)[C@H]4O)[C@H]3O)[C@H](O)C[C@]3(C)C(=CCC4[C@@]5(C)CC[C@H](O[C@@H]6OC[C@@H](O)[C@H](O)[C@H]6O)[C@@](C)(C(=O)O)C5CC[C@]43C)[C@@H]2C1 (stereo partly specified)
inactive: outcome (NIH3T3) inactive [at 9.27 µM] | activity change, negative = cytotoxicity (C33A) -4.53% [at 11.6 µM] | activity change, negative = cytotoxicity (CASKI) 0.848% [at 11.6 µM] | activity change, negative = cytotoxicity (Es-2) 1.6% [at 11.6 µM] | activity change, negative = cytotoxicity (HeLa) 2.79% [at 11.6 µM] | activity change, negative = cytotoxicity (Hek293T) 10.6% [at 11.6 µM] | activity change, negative = cytotoxicity (JEG-3) -3% [at 11.6 µM]

COc1ccc(CCC(=O)c2c(O)cc(O[C@@H]3O[C@H](CO)[C@@H](O)[C@H](O)[C@H]3O[C@@H]3O[C@@H](C)[C@H](O)[C@@H](O)[C@H]3O)cc2O)cc1O
inactive: Potency (C33A) | Potency (CAOV3) | outcome (CASKI) | Potency (Es-2) | Potency (HeLa) | Potency (Hek293T) | Potency (JEG-3)

N#Cc1ccc(C2CCCc3cncn32)cc1 (stereo unspecified)
inactive: Potency (C33A) | Potency (CAOV3) | outcome (CASKI) | Potency (Hek293T) | Potency (JEG-3)

CCCN1CCC[C@@H](c2cccc(S(C)(=O)=O)c2)C1
inactive: outcome (NIH3T3) | Potency (C33A) | outcome (CASKI) | Potency (Es-2) | Potency (HeLa) | Potency (Hek293T) | Potency (JEG-3)

CCOC(=O)c1ccc(NC2CCCCC2)c(N)c1
inactive: Potency (C33A) | Potency (CAOV3) | outcome (CASKI) | Potency (Es-2) | Potency (HeLa) | Potency (Hek293T) | Potency (JEG-3)

O=C(/C=C/c1ccc(O)c(O)c1)O[C@H]1[C@H](OC2CCCCC2O)O[C@H](CO)[C@@H](O)[C@@H]1O (stereo partly specified)
inactive: Potency (C33A) | Potency (CAOV3) | outcome (CASKI) | Potency (Es-2) | Potency (Hek293T) | Potency (JEG-3)
active: Potency (HeLa) 11.2 µM

C/C(=C\C(=O)C(C)C1CCC2C3=C(CCC21C)C1(C)CCC(=O)C(C)(C)C1(O)CC3)C(C)(C)O (stereo unspecified)
inactive: outcome (NIH3T3) inactive [at 17.4 µM] | Potency (C33A) | outcome (CASKI) | Potency (Es-2) | Potency (HeLa) | Potency (Hek293T) | Potency (JEG-3)

C/C=C/C1OC2=C(C(=O)OC2(C)O)C(O)C1O (stereo unspecified)
inactive: Potency (C33A) | outcome (CASKI) | Potency (Es-2) | Potency (HeLa) | Potency (Hek293T) | Potency (JEG-3)

CC(C)[C@@](O)(c1ccc2cc(OC(F)F)c(OC(F)F)cc2c1)c1cn[nH]n1
inactive: Potency (C33A) | Potency (CAOV3) | outcome (CASKI) | Potency (Es-2) | Potency (HeLa) | Potency (Hek293T) | Potency (JEG-3)

CC(C)C(NC(=O)c1ccc(O)cc1)C(=O)N1CCCC1C(=O)Nc1c(O)cccc1C(=O)O (stereo unspecified)
inactive: outcome (NIH3T3) inactive [at 17.4 µM] | Potency (C33A) | outcome (CASKI) | Potency (Es-2) | Potency (HeLa) | Potency (Hek293T) | Potency (JEG-3)

O=C(/C=C/C=C/c1ccc2c(c1)OCO2)N1CCCCC1
inactive: Potency (C33A) | Potency (CAOV3) | outcome (CASKI) | Potency (HeLa) | Potency (Hek293T) | Potency (JEG-3)

CC(/C=C/C=C(\C)C(=O)O[C@@H]1O[C@H](CO[C@@H]2O[C@H](CO)[C@@H](O)[C@H](O)[C@H]2O)[C@@H](O)[C@H](O)[C@H]1O)=C\C=C\C=C(C)\C=C\C=C(/C)C(=O)O[C@@H]1C[C@](O)(C(=O)O)C[C@@H](O)[C@H]1OC(=O)/C=C/c1ccc(O)c(O)c1
inactive: activity change, negative = cytotoxicity (C33A) 17.9% [at 11.6 µM] | activity change, negative = cytotoxicity (CAOV3) -20% [at 11.6 µM] | activity change, negative = cytotoxicity (CASKI) 21.7% [at 11.6 µM] | activity change, negative = cytotoxicity (Es-2) 1.04% [at 11.6 µM] | activity change, negative = cytotoxicity (HeLa) 2.81% [at 11.6 µM] | activity change, negative = cytotoxicity (Hek293T) -2.06% [at 11.6 µM] | activity change, negative = cytotoxicity (JEG-3) 7.27% [at 11.6 µM]

C[C@@H]1C[C@H]2OC(=O)[C@@]3(C)CCC[C@](C)(C23)[C@@]1(O)CCC1=CC(=O)OC1O (stereo partly specified)
inactive: Potency (C33A) | Potency (CAOV3) | outcome (CASKI) | Potency (Es-2) | Potency (HeLa) | Potency (Hek293T) | Potency (JEG-3)

O=C(COCC(=O)N1CCN(C(c2ccccc2)c2ccccc2)CC1)Nc1ccc(Cl)cc1C(=O)O
inactive: Potency (C33A) | Potency (CAOV3) | outcome (CASKI) | Potency (Es-2) | Potency (HeLa) | Potency (Hek293T) | Potency (JEG-3)

C=C1CC23CC1CCC2C12OC(=O)C(C)(C(O)C(O)C1O)C2C3C(=O)O (stereo unspecified)
inactive: Potency (C33A) | Potency (CAOV3) | outcome (CASKI) | Potency (Es-2) | Potency (HeLa) | Potency (Hek293T) | Potency (JEG-3)

CC(C)CC[C@@H](O)[C@](C)(O)[C@H]1CC[C@@]2(O)C3=CC(=O)[C@@H]4C[C@@H](O)[C@@H](O)C[C@]4(C)[C@H]3CC[C@]12C
inactive: Potency (C33A) | Potency (CAOV3) | outcome (CASKI) | Potency (Es-2) | Potency (HeLa) | Potency (Hek293T) | Potency (JEG-3)
